# According to the supplement of paper PMC4466140:
# Experiments:
# Assay in all cases: SPOT peptide array binding signal intensity (averaged, normalized) (arbitrary units (background-subtracted, floor 0; scale differs between SH3 domains)); higher = stronger binding of the SH3 domain to the peptide
# CaNbp2 = target: CaNbp2
# How it was run: (§1)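 Binding signal is given in arbitrary units that differ between domains and is the normalized, background-subtracted spot intensity averaged across replicates. Each GST-SH3 fusion from one of four yeast species was made in E. coli BL21(DE3), purified on glutathione Sepharose and incubated at 10 μg/ml overnight at 4°C on cellulose-bound synthetic 15-mer peptides in which cysteines were replaced by serines. Detection used anti-GST antibody, an HRP anti-mouse secondary and luminol, followed by imaging and Genespotter quantification.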
# CaRvs167 = target: CaRvs167
# How it was run: as §1
# CaRvs167-3 = target: CaRvs167-3
# How it was run: as §1
# CaSho1 = target: CaSho1
# How it was run: as §1
# CaSla1-D1-D2 = target: CaSla1-D1-D2
# How it was run: as §1
# CaSla1-D3 = target: CaSla1-D3
# How it was run: as §1
# ScAbp1 = target: ScAbp1
# How it was run: as §1
# ScBbc1 = target: ScBbc1
# How it was run: as §1
# ScBem1-D1 = target: ScBem1-D1
# How it was run: as §1
# ScBzz1-D1 = target: ScBzz1-D1
# How it was run: as §1
# ScBzz1-D2 = target: ScBzz1-D2
# How it was run: as §1
# ScCyk3 = target: ScCyk3
# How it was run: as §1
# ScFus1 = target: ScFus1
# How it was run: as §1
# ScHof1 = target: ScHof1
# How it was run: as §1
# ScHse1 = target: ScHse1
# How it was run: as §1
# ScLsb1 = target: ScLsb1
# How it was run: as §1
# ScLsb2 = target: ScLsb2
# How it was run: as §1
# ScLsb3 = target: ScLsb3
# How it was run: as §1
# ScLsb4 = target: ScLsb4
# How it was run: as §1
# ScMyo3 = target: ScMyo3
# How it was run: as §1
# ScMyo5 = target: ScMyo5
# How it was run: as §1
# ScNbp2 = target: ScNbp2
# How it was run: as §1
# ScPex13 = target: ScPex13
# How it was run: as §1
# ScRvs167 = target: ScRvs167
# How it was run: as §1
# ScSho1 = target: ScSho1
# How it was run: as §1
# ScSla1-D1-D2 = target: ScSla1-D1-D2
# How it was run: as §1
# ScSla1-D3 = target: ScSla1-D3
# How it was run: as §1
# SpAbp1-D1 = target: SpAbp1-D1
# How it was run: as §1
# SpBbc1 = target: SpBbc1
# How it was run: as §1
# SpBzz1-D1 = target: SpBzz1-D1
# How it was run: as §1
# SpBzz1-D2 = target: SpBzz1-D2
# How it was run: as §1
# SpCyk3 = target: SpCyk3
# How it was run: as §1
# SpHof1 = target: SpHof1
# How it was run: as §1
# SpHof1-2 = target: SpHof1-2
# How it was run: as §1
# SpHof1-3 = target: SpHof1-3
# How it was run: as §1
# SpHse1 = target: SpHse1
# How it was run: as §1
# SpLsb1 = target: SpLsb1
# How it was run: as §1
# SpLsb4 = target: SpLsb4
# How it was run: as §1
# SpMyo1 = target: SpMyo1
# How it was run: as §1
# SpNbp2 = target: SpNbp2
# How it was run: as §1
# SpPex13 = target: SpPex13
# How it was run: as §1
# SpRvs167 = target: SpRvs167
# How it was run: as §1
# SpSla1-D1-D2 = target: SpSla1-D1-D2
# How it was run: as §1
# SpSla1-D3 = target: SpSla1-D3
# How it was run: as §1
# AgAbp1 = target: AgAbp1
# How it was run: as §1
# AgBbc1 = target: AgBbc1
# How it was run: as §1
# AgBem1-D1 = target: AgBem1-D1
# How it was run: as §1
# AgBzz1-D1 = target: AgBzz1-D1
# How it was run: as §1
# AgBzz1-D2 = target: AgBzz1-D2
# How it was run: as §1
# AgCyk3 = target: AgCyk3
# How it was run: as §1
# AgFus1 = target: AgFus1
# How it was run: as §1
# AgHof1 = target: AgHof1
# How it was run: as §1
# AgHse1 = target: AgHse1
# How it was run: as §1
# AgLsb1 = target: AgLsb1
# How it was run: as §1
# AgLsb4 = target: AgLsb4
# How it was run: as §1
# AgMyo5 = target: AgMyo5
# How it was run: as §1
# AgNbp2 = target: AgNbp2
# How it was run: as §1
# AgRvs167 = target: AgRvs167
# How it was run: as §1
# AgSho1 = target: AgSho1
# How it was run: as §1
# AgSla1-D1-D2 = target: AgSla1-D1-D2
# How it was run: as §1
# AgSla1-D3 = target: AgSla1-D3
# How it was run: as §1
# CaAbp1-D1 = target: CaAbp1-D1
# How it was run: as §1
# CaAbp1-D2 = target: CaAbp1-D2
# How it was run: as §1
# CaBbc1 = target: CaBbc1
# How it was run: as §1
# CaBem1-D1 = target: CaBem1-D1
# How it was run: as §1
# CaBzz1-D1 = target: CaBzz1-D1
# How it was run: as §1
# CaBzz1-D2 = target: CaBzz1-D2
# How it was run: as §1
# CaCyk3 = target: CaCyk3
# How it was run: as §1
# CaFus1 = target: CaFus1
# How it was run: as §1
# CaHof1 = target: CaHof1
# How it was run: as §1
# CaHse1 = target: CaHse1
# How it was run: as §1
# CaLsb1 = target: CaLsb1
# How it was run: as §1
# CaLsb4 = target: CaLsb4
# How it was run: as §1
# CaMyo5 = target: CaMyo5
# How it was run: as §1
binder,measurement,setting,value
VRVKKRPLIRPLNSS,SPOT peptide array binding signal intensity,CaNbp2,311
same,SPOT peptide array binding signal intensity,CaRvs167,8.5
same,SPOT peptide array binding signal intensity,CaRvs167-3,183
same,SPOT peptide array binding signal intensity,CaSho1,370
same,SPOT peptide array binding signal intensity,CaSla1-D1-D2,534
same,SPOT peptide array binding signal intensity,CaSla1-D3,0.25
same,SPOT peptide array binding signal intensity,ScAbp1,138
same,SPOT peptide array binding signal intensity,ScBbc1,82
same,SPOT peptide array binding signal intensity,ScBem1-D1,70
same,SPOT peptide array binding signal intensity,ScBzz1-D1,11.5
same,SPOT peptide array binding signal intensity,ScBzz1-D2,11
same,SPOT peptide array binding signal intensity,ScCyk3,91.5
same,SPOT peptide array binding signal intensity,ScFus1,156
same,SPOT peptide array binding signal intensity,ScHof1,0.75
same,SPOT peptide array binding signal intensity,ScHse1,1480
same,SPOT peptide array binding signal intensity,ScLsb1,57.8
same,SPOT peptide array binding signal intensity,ScLsb2,5.5
same,SPOT peptide array binding signal intensity,ScLsb3,312
same,SPOT peptide array binding signal intensity,ScLsb4,19
same,SPOT peptide array binding signal intensity,ScMyo3,3
same,SPOT peptide array binding signal intensity,ScMyo5,1.5
same,SPOT peptide array binding signal intensity,ScNbp2,312
same,SPOT peptide array binding signal intensity,ScPex13,0.25
same,SPOT peptide array binding signal intensity,ScRvs167,15.5
same,SPOT peptide array binding signal intensity,ScSho1,386
same,SPOT peptide array binding signal intensity,ScSla1-D1-D2,330
same,SPOT peptide array binding signal intensity,ScSla1-D3,16
same,SPOT peptide array binding signal intensity,SpAbp1-D1,388
same,SPOT peptide array binding signal intensity,SpBbc1,9.75
same,SPOT peptide array binding signal intensity,SpBzz1-D1,150
same,SPOT peptide array binding signal intensity,SpBzz1-D2,≤ 0
same,SPOT peptide array binding signal intensity,SpCyk3,≤ 0
same,SPOT peptide array binding signal intensity,SpHof1,188
same,SPOT peptide array binding signal intensity,SpHof1-2,12.5
same,SPOT peptide array binding signal intensity,SpHof1-3,373
same,SPOT peptide array binding signal intensity,SpHse1,279
same,SPOT peptide array binding signal intensity,SpLsb1,14.5
same,SPOT peptide array binding signal intensity,SpLsb4,135
same,SPOT peptide array binding signal intensity,SpMyo1,5.5
same,SPOT peptide array binding signal intensity,SpNbp2,773
same,SPOT peptide array binding signal intensity,SpPex13,17
same,SPOT peptide array binding signal intensity,SpRvs167,3.67
same,SPOT peptide array binding signal intensity,SpSla1-D1-D2,≤ 0
same,SPOT peptide array binding signal intensity,SpSla1-D3,2
EVTPKVPERPSRRKT,SPOT peptide array binding signal intensity,AgAbp1,377
same,SPOT peptide array binding signal intensity,AgBbc1,2180
same,SPOT peptide array binding signal intensity,AgBem1-D1,13
same,SPOT peptide array binding signal intensity,AgBzz1-D1,819
same,SPOT peptide array binding signal intensity,AgBzz1-D2,136
same,SPOT peptide array binding signal intensity,AgCyk3,1
same,SPOT peptide array binding signal intensity,AgFus1,4.5
same,SPOT peptide array binding signal intensity,AgHof1,21.8
same,SPOT peptide array binding signal intensity,AgHse1,47
same,SPOT peptide array binding signal intensity,AgLsb1,39.9
same,SPOT peptide array binding signal intensity,AgLsb4,2480
same,SPOT peptide array binding signal intensity,AgMyo5,1.25
same,SPOT peptide array binding signal intensity,AgNbp2,44.5
same,SPOT peptide array binding signal intensity,AgRvs167,11.3
same,SPOT peptide array binding signal intensity,AgSho1,8.25
same,SPOT peptide array binding signal intensity,AgSla1-D1-D2,≤ 0
same,SPOT peptide array binding signal intensity,AgSla1-D3,7.75
same,SPOT peptide array binding signal intensity,CaAbp1-D1,324
same,SPOT peptide array binding signal intensity,CaAbp1-D2,620
same,SPOT peptide array binding signal intensity,CaBbc1,2760
same,SPOT peptide array binding signal intensity,CaBem1-D1,24
same,SPOT peptide array binding signal intensity,CaBzz1-D1,1370
same,SPOT peptide array binding signal intensity,CaBzz1-D2,406
same,SPOT peptide array binding signal intensity,CaCyk3,420
same,SPOT peptide array binding signal intensity,CaFus1,≤ 0
same,SPOT peptide array binding signal intensity,CaHof1,4.88
same,SPOT peptide array binding signal intensity,CaHse1,316
same,SPOT peptide array binding signal intensity,CaLsb1,≤ 0
same,SPOT peptide array binding signal intensity,CaLsb4,6660
same,SPOT peptide array binding signal intensity,CaMyo5,≤ 0
same,SPOT peptide array binding signal intensity,CaNbp2,80.8
same,SPOT peptide array binding signal intensity,CaRvs167,177
same,SPOT peptide array binding signal intensity,CaRvs167-3,2
same,SPOT peptide array binding signal intensity,CaSho1,≤ 0
same,SPOT peptide array binding signal intensity,CaSla1-D1-D2,786
same,SPOT peptide array binding signal intensity,CaSla1-D3,0.5
same,SPOT peptide array binding signal intensity,ScAbp1,141
same,SPOT peptide array binding signal intensity,ScBbc1,2080
same,SPOT peptide array binding signal intensity,ScBem1-D1,10
same,SPOT peptide array binding signal intensity,ScBzz1-D1,57.5
same,SPOT peptide array binding signal intensity,ScBzz1-D2,11.8
same,SPOT peptide array binding signal intensity,ScCyk3,1.53e-05
same,SPOT peptide array binding signal intensity,ScFus1,5
same,SPOT peptide array binding signal intensity,ScHof1,11.5
same,SPOT peptide array binding signal intensity,ScHse1,≤ 0
same,SPOT peptide array binding signal intensity,ScLsb1,842
same,SPOT peptide array binding signal intensity,ScLsb2,508
same,SPOT peptide array binding signal intensity,ScLsb3,6280
same,SPOT peptide array binding signal intensity,ScLsb4,5280
same,SPOT peptide array binding signal intensity,ScMyo3,1.5
same,SPOT peptide array binding signal intensity,ScMyo5,≤ 0
same,SPOT peptide array binding signal intensity,ScNbp2,270
same,SPOT peptide array binding signal intensity,ScPex13,1490
same,SPOT peptide array binding signal intensity,ScRvs167,924
same,SPOT peptide array binding signal intensity,ScSho1,28.5
same,SPOT peptide array binding signal intensity,ScSla1-D1-D2,2340
same,SPOT peptide array binding signal intensity,ScSla1-D3,69.4
same,SPOT peptide array binding signal intensity,SpAbp1-D1,130
same,SPOT peptide array binding signal intensity,SpBbc1,1260
same,SPOT peptide array binding signal intensity,SpBzz1-D1,514
same,SPOT peptide array binding signal intensity,SpBzz1-D2,≤ 0
same,SPOT peptide array binding signal intensity,SpCyk3,0.75
same,SPOT peptide array binding signal intensity,SpHof1,25.4
same,SPOT peptide array binding signal intensity,SpHof1-2,74.4
same,SPOT peptide array binding signal intensity,SpHof1-3,73.8
same,SPOT peptide array binding signal intensity,SpHse1,51.2
same,SPOT peptide array binding signal intensity,SpLsb1,1550
same,SPOT peptide array binding signal intensity,SpLsb4,6800
same,SPOT peptide array binding signal intensity,SpMyo1,4.25
same,SPOT peptide array binding signal intensity,SpNbp2,9.5
same,SPOT peptide array binding signal intensity,SpPex13,≤ 0
same,SPOT peptide array binding signal intensity,SpRvs167,1310
same,SPOT peptide array binding signal intensity,SpSla1-D1-D2,48.5
same,SPOT peptide array binding signal intensity,SpSla1-D3,2
